Screens as filed in PubChem.
Hits are enriched below; roughly 12% of the tested compounds scored in any of these assays.
G9a block – blocks human histone lysine methyltransferase G9a; G9a H3K9 monomethylation, AlphaScreen, 2 h; Potency, µM (highest dose often 102 µM), for the others: at the top dose activity, negative = inhibition, most hits filed as inhibitors; 350,000 compounds, 8.8% hits; AID 504332; note: % is set by controls: 0 for no effect and ±100 for the full control effect; nearly all actives have a fitted effect of over 75% in size
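Quantitative HTS format: methyltransferase activity on a biotin-tagged H3K9 peptide is measured by AlphaScreen, using a rabbit anti-monomethyl-H3K9 antibody with streptavidin donor and anti-IgG acceptor beads. Final levels are 20 nM enzyme, 500 nM peptide, 20 uM SAM; 2 h RT.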
Sfp PPTase inh – inhibitors of Bacillus subtilis Sfp phosphopantetheinyl transferase; 310,000 compounds, 3.5% hits; Q9F4F7; Biochemical Sfp PPTase activity, qHTS; Potency, µM, for the others: largest response in the series, negative = inhibition, actives largely listed as inhibitors;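 note: the enzyme is Sfp with the accession as filed and its product quenches rhodamine fluorescence; 0% = enzyme reaction without inhibitor and -100% = no enzyme wells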
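Step 1, compound plus 15 nM Sfp-PPTase, 15 min, room temperature. Step 2, add rhodamine-CoA (5 uM) and BHQ-2-YbbR (12.5 uM). Step 3, read 525/598 nm fluorescence at 0 and 30 min.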
JMJD2A Tudor – blocks the human JMJD2A Tudor domain. O75164. AlphaScreen JMJD2A-Tudor / H3K4me3 peptide binding. Potency, µM (top dose mostly 114 µM), inactives show top-dose activity change, negative = inhibition, usual class: inhibitors. 390,000 compounds, 4.4% hits; note: % is set by controls: 0 for no effect and ±100 for the full control effect; nearly all actives have a fitted effect of over 50% in size
Target sequence (O75164 whole entry, looked up, the tested form may be a part): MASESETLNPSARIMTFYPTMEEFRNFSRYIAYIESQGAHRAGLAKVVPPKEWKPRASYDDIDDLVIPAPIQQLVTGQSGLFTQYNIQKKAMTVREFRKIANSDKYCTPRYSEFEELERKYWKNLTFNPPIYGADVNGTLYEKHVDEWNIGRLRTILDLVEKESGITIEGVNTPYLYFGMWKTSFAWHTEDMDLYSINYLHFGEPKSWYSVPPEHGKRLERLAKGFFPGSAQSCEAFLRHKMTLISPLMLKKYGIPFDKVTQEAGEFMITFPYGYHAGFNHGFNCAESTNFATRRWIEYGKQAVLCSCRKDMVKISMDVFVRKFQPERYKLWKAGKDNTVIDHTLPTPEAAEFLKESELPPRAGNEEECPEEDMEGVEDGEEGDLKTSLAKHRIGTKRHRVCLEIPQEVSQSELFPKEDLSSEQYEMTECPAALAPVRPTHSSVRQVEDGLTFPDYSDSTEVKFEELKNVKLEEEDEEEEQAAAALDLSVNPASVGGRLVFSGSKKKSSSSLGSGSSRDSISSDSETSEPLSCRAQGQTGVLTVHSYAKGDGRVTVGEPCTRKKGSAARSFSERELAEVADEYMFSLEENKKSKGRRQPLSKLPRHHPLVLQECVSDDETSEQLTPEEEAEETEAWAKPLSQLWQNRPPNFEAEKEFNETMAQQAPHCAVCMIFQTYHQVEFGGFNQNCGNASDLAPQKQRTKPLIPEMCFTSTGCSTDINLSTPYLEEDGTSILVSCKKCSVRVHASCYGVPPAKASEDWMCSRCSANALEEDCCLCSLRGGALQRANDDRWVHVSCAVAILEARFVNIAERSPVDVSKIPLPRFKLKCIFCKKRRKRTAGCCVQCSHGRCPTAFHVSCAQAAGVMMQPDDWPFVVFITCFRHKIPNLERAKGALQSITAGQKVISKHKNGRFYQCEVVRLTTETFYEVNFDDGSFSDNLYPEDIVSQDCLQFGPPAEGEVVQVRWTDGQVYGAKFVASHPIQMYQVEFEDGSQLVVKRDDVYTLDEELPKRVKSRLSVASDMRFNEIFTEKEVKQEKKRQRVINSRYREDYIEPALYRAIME
HP1b chromo inh – HP1-beta chromodomain-methylated histone interaction inhibition; 390,000 compounds, 0.56% hits; AlphaScreen HP1-beta / biotin-H3K9me3 peptide binding; P83916; AID 540317; Potency, µM (series often up to 114 µM), inactives show at the top dose activity change, negative = inhibition, hits mostly inhibitors; note: nearly all actives have a fitted effect of over 70% in size
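Compound inhibition of the preformed complex between 50 nM HP1-beta and 50 nM biotinylated H3K9me3 peptide was read by AlphaScreen. Buffer was PBS pH 7.4 with 0.01% Tween-20. Incubations ran 30 min at room temperature, with 10 ug/mL donor/acceptor beads.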
BAZ2B block – BAZ2B (human) inhibition | Q9UIF8 | AlphaScreen BAZ2B-H3K14Ac peptide displacement | Potency, µM (titrated, usually from 114 µM), for the others: at the top dose activity change, negative = inhibition, actives largely listed as inhibitors | 360,000 compounds, 4.4% hits | AID 504333; note: % is set by controls: 0 for no effect and ±100 for the full control effect; nearly all actives have a fitted effect of over 60% in size
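Compounds, titrated to a top concentration of 110 uM, were incubated 30 min at room temperature with preformed BAZ2B/acetyl-K14 H3 peptide complex (50 nM each). Proximity signal was measured by AlphaScreen after 20 min with beads.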
Numbers without * were called inactive; ? = inconclusive; . = no result shown; ! = not confirmed by another sample; [ ] = remark or other dose. Calls come from the whole dose curve; as a rule, active = well fitted curve in the direction sought with a large enough effect; inconclusive = small, poorly fitted or top-dose-only effect, or another doubt; inactive = no such curve, though single readings can be large; an effect the other way counts as inactive or inconclusive. Potency is the fitted concentration of half-maximal effect.

SMILES	G9a block	Sfp PPTase inh	JMJD2A Tudor	HP1b chromo inh	BAZ2B block
CC(C)Sc1oc(-c2ccco2)nc1S(=O)(=O)c1ccc(F)cc1	10µM*	?	?	21%	-20%
c1ccc(-c2cnnc(-c3ccccn3)n2)cc1	.	.	11µM*	34%	.
Cc1cc(N2CCN(C)CC2)nc2ccc(NC(=S)N3CCN(c4ccc(F)cc4)CC3)cc12	-20%[59 µM]	25%	-24%[11.4 µM]	14%	-31%
CCN1C(=O)[C@H]2[C@H]3[C@H](O)[C@H](O)C/C(=N/NC(=O)OCc4ccccc4)[C@H]3CC[C@@H]2C1=O	.	-9%	.	.	.
CCOC(=O)C(=O)NNc1ccc(C)cc1	?	-15%	-6%	30%	3%
COC(=O)c1sc(N2C(=O)C(O)=C(C(=O)c3ccc(C)o3)C2c2ccco2)nc1C (stereo not drawn)	.	12%	-26%	7%	-5%
Cc1noc(C)c1-c1cc(N(C)C)ncn1	.	2%	.	.	.
COc1ccc(-c2nnc(SCC(=O)NC3CC3)o2)c(OC)c1	-33%	.	-4%	17%	8%
Cc1ccc(NC(=O)CN2C(=O)C(c3ccccc3)=NC23CCCCC3)cc1C	-6%[59 µM]	.	-16%	30%	-3%
COc1ccc([N+](=O)[O-])cc1NC(=O)CS(=O)(=O)c1ccc(C)cc1	8%[12.7 µM]	18%	-15%	36%	-13%
COc1ccc2sc(-c3ccccc3OC)c(-c3ccc(OCCN(C)C)cc3)c2c1	.	.	50µM*	-35%	.
C=CCCC(=O)Nc1nc(C)c(-c2csc(Nc3cc(Cl)ccc3OC)n2)s1	?	-29%	?	3%	?
CCC(CO)NCC#Cc1ccccc1 (stereo not drawn)	56µM*	7%	-17%	24%	-34%
Cc1ccc2[nH]c(=O)c(C(c3nnnn3C(C)(C)C)N3CCN(C(=O)c4ccco4)CC3)cc2c1 (stereo not drawn)	-9%[0.501 µM]	45µM*	-28%	1%	14%
Cc1cc2oc3c(c(=O)c2cc1C)C(c1ccc(C(C)C)cc1)N(c1nc(C)c(C)s1)C3=O (stereo not drawn)	10%[59 µM]	.	7%	25%	5%
CC(=O)c1ccc(S(=O)(=O)N(C)CC(=O)N2CCCCCC2)cc1	21%	4%	5%	24%	6%
Cc1ccc(S(=O)(=O)NCc2ccncc2)c(C)c1C	.	45µM*	-19%	21%	1%
C#CCOCCOCCOCCNc1nc(N2CCN(C(=O)CCCCCCCCCCNC(=O)[C@@H](CCSC)n3cc(CCO)nn3)CC2)nc(N2CCN(C(=O)CCCCCCCCCCNC(=O)[C@H](CCCN=C(N)N)n3cc(C[C@@H](C)CC)nn3)CC2)n1	-15%[2.33 µM]	.	45µM*	-32%	50µM*
CCOC(=O)C1=C(C)c2ccccc2OC1(CC)C(=O)OCC (stereo not drawn)	88%	-5%	53%	111%	.
CCCCc1nc2sc3c(SCC(=O)NCc4ccco4)ncnc3c2c2c1CCC2	22%[0.501 µM]	45µM*	-32%	2%	?
Clc1ccc(CSc2nc3ncccc3[nH]2)cc1	-12%[59 µM]	.	-8%	20%	-1%
O=C(O)C1=C[C@@H](c2ccc(F)cc2)C[C@@H](OCCCCO)O1	?	9%	?	21%	79µM*
CCN1/C(=C2\C(=O)N(c3ccccc3)N=C2C)C=Cc2cc(C)ccc21	?	18%	-8%	21%	56µM*
O=C(CCl)N1N=C(c2ccco2)CC1c1cccs1 (stereo not drawn)	10µM*	28µM*	-18%	16%	-5%
Cc1cc(=O)[nH]c(SCC(=O)NNC(=O)Cc2ccccc2)n1	36%	-7%	-3%	17%	-38%
SMILES	G9a block	Sfp PPTase inh	JMJD2A Tudor	HP1b chromo inh	BAZ2B block
CC(=O)OCCNc1cc(Sc2nc3ccccc3[nH]2)c2nonc2c1[N+](=O)[O-]	4µM*	1.6µM*	56µM*	?	?
O=C(Nc1cccc(NC(=O)c2cc([N+](=O)[O-])ccc2Cl)n1)c1cc([N+](=O)[O-])ccc1Cl	.	.	?	12%	.
COc1ccc(C(CCNCc2ccc(N(C)C)cc2)c2ccccc2OC)cc1 (stereo not drawn)	14µM*	-6%	25µM*	50µM*	10µM*
CC1(C)C(C=C(Cl)Cl)C1C(=O)N1CCN(Cc2ccccc2)CC1 (stereo not drawn)	24%[59 µM]	19%	-11%	37%	-20%
CCN(CC)S(=O)(=O)c1cccc(-c2n[nH]c(=S)n2C)c1	?	-5%	18µM*	?	-19%
CCC1C(C#N)=C(SCC(N)=O)NC2=C1C(=O)CC(C)(C)C2 (stereo not drawn)	40µM*	8%	71µM*	-6%	1%
CCCC(=O)NC(=S)Nc1ccc(N2CCN(C(=O)c3cccs3)CC2)cc1	40µM*	11%	-27%	4%	?
COC(=O)C1=C(C(=O)OC)[C@@H]2Nc3ccccc3[C@@]23C[C@@H](C(=O)OC)N(C(=O)C2CCC2)C3=N1	.	-14%	-9%	10%	.
Cc1cc(C(=O)COC(=O)c2ccc([N+](=O)[O-])o2)c(C)n1CC1CCCO1 (stereo not drawn)	45µM*	-3%	-27%	10%	?
CSCC[C@@H]1NC(=O)C/C=C\[C@@H](C)COC(=O)[C@@H](CCSC)NC(=O)C/C=C\[C@@H](C)COC1=O	.	3%	.	.	.
Cc1ccc(S(=O)(=O)NC(=O)O[C@@H]2C(=O)c3cc(Br)ccc3O[C@H]2c2ccc3c(c2)OCO3)cc1	.	9%	.	.	.
Cn1c(=O)c2c(ncn2CCN(CCO)Cc2ccccc2)n(C)c1=O	40µM*	5%	-8%	16%	5%
COc1ccccc1-n1c(-c2ccccc2)c[nH]c1=S	0.89µM*	10µM*	?	9%	?
COc1ccc(CNCC(=O)Nc2cccc(S(N)(=O)=O)c2)cc1	-142%[59 µM]	?	0.71µM*	7%	56µM*
CN(CCCC(=O)O)c1ccc(N=Nc2ccc([N+](=O)[O-])cc2)cc1	.	.	22µM*	11µM*	.
COc1ccc(CN(CCC(c2ccc3c(c2)OCO3)c2ccccc2OC)C(C)=O)cc1 (stereo not drawn)	?	.	?	-6%	?
NC(=O)C1CCN(C2=C(NS(=O)(=O)c3ccc(Cl)cc3)C(=O)c3ccccc3C2=O)CC1	25µM*	-15%	?	-20%	35µM*
Cc1cccc(-n2c(C)cc(/C=C3/C(=N)N4C(c5ccccc5)=CSC4=NC3=O)c2C)c1	-6%[59 µM]	13%	-26%	8%	2%
O=C(/C=C/c1ccccc1)Nc1cc(-c2nc3ccccc3o2)ccc1Cl	-47%[59 µM]	.	-22%	21%	4%
CCOC(=O)c1c(C)[nH]c(C2=NNC(=Nc3ccccc3OC)SC2)c1C	?	79µM*	50µM*	?	?
c1ccc(C2=Nn3c(Cn4nnc5ccccc54)nnc3SC2)cc1	?	24%	-7%	27%	-5%
CC(=O)c1c(C)[nH]c(C(=O)Nc2ccc(Cl)c(S(=O)(=O)N(C)C)c2)c1C	-21%	?	-35%	15%	?
CCC(C)N1CCC2(CC1)N=c1c(c3c4c5c(C)c(O)c3c(O)c1=NC(=O)C(C)=CC=C[C@H](C)[C@H](O)[C@@H](C)[C@@H](O)[C@@H](C)[C@H](OC(C)=O)[C@H](C)[C@@H](OC)C=CO[C@@](C)(O5)C4=O)N2 (stereo partly drawn)	?	.	?	-24%	50µM*
CC(C)(C)c1ccc(NC(=O)Nc2ccc(F)cc2)cc1	-8%	14%	35µM*	-10%	2%
